# In the supplement of paper PMC9117331:
# Assays:
# Details in all cases: 0.5 µM; time after treatment 48 h; PC9 signalome
# [1] = system: PC9; assay: AKT reporter activity score (signed KS statistic vs DMSO) (signed KS statistic (-1 to 1)); higher = stronger activation of the pathway reporter relative to DMSO
# [2] = system: PC9; assay: RAR reporter activity score (signed KS statistic vs DMSO) (signed KS statistic (-1 to 1)); higher = stronger activation of the pathway reporter relative to DMSO
# [3] = system: PC9; assay: PKC reporter activity score (signed KS statistic vs DMSO) (signed KS statistic (-1 to 1)); higher = stronger activation of the pathway reporter relative to DMSO
# [4] = system: PC9; assay: PKA reporter activity score (signed KS statistic vs DMSO) (signed KS statistic (-1 to 1)); higher = stronger activation of the pathway reporter relative to DMSO
# [5] = system: PC9; assay: p38 reporter activity score (signed KS statistic vs DMSO) (signed KS statistic (-1 to 1)); higher = stronger activation of the pathway reporter relative to DMSO
# [6] = system: PC9; assay: HIF reporter activity score (signed KS statistic vs DMSO) (signed KS statistic (-1 to 1)); higher = stronger activation of the pathway reporter relative to DMSO
# [7] = system: PC9; assay: ERK reporter activity score (signed KS statistic vs DMSO) (signed KS statistic (-1 to 1)); higher = stronger activation of the pathway reporter relative to DMSO
# [8] = system: PC9; assay: JNK reporter activity score (signed KS statistic vs DMSO) (signed KS statistic (-1 to 1)); higher = stronger activation of the pathway reporter relative to DMSO
# [9] = system: PC9; assay: WNT reporter activity score (signed KS statistic vs DMSO) (signed KS statistic (-1 to 1)); higher = stronger activation of the pathway reporter relative to DMSO
# [10] = system: PC9; assay: NFkB reporter activity score (signed KS statistic vs DMSO) (signed KS statistic (-1 to 1)); higher = stronger activation of the pathway reporter relative to DMSO
# [11] = system: PC9; assay: YAP/TAZ reporter activity score (signed KS statistic vs DMSO) (signed KS statistic (-1 to 1)); higher = stronger activation of the pathway reporter relative to DMSO
smiles,measurement,setting,value
CC[C@@H]1/C=C/C=C/C[C@H](C)[C@H](O)[C@](C)(O)C(=O)[C@H](C)[C@@H](O)[C@H](C)C(=O)[C@H](C)[C@@H](O)[C@H](C)/C=C/C(=O)O[C@H]2[C@@H](C)[C@@H](CC1)O[C@@]1(CC[C@@H](C)[C@@H](C[C@H](C)O)O1)[C@@H]2C [Oligomycin A],AKT reporter activity score,[1],-0.252
same,RAR reporter activity score,[2],0.0549
same,PKC reporter activity score,[3],0.0686
same,PKA reporter activity score,[4],-0.0505
same,p38 reporter activity score,[5],-0.305
same,HIF reporter activity score,[6],0.335
same,ERK reporter activity score,[7],0.114
same,JNK reporter activity score,[8],0.0667
same,WNT reporter activity score,[9],0.138
same,NFkB reporter activity score,[10],0.0911
same,YAP/TAZ reporter activity score,[11],0.161
